Only some compounds are listed: those with a hit (about 3% of all), similar ones and a draw of the others.
VDR inh – Inhibitors of the vitamin D receptor (VDR): qHTS; Vitamin D3 receptor (Homo sapiens), P11473; VDR-SRC2-3 peptide fluorescence polarization, 2 h; Potency, µM, actives largely listed as inhibitors; 400,000 compounds, 0.93% hits; AID 504847, 2011
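Fluorescence polarization assay measuring small-molecule disruption of VDR binding to the coregulator peptide SRC2-3. Compounds were pin-transferred (23 nl) into the reagent mix and incubated 2 h at room temperature before reading.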
PLK1 PBD block – qHTS for Inhibitors of PLK1-PDB (polo-like kinase 1 - polo-box domain): Primary Screen. Serine/threonine-protein kinase PLK1 (Homo sapiens), P53350. Plk1 PBD binding of FITC phosphopeptide, fluorescence polarization. Potency, µM, most hits filed as inhibitors. 360,000 compounds, 2.8% hits; further: series mostly up to about 57 µM; nearly all actives have a fitted effect of over 65% in size
Target sequence (P53350 whole entry, looked up, the tested form may be a part): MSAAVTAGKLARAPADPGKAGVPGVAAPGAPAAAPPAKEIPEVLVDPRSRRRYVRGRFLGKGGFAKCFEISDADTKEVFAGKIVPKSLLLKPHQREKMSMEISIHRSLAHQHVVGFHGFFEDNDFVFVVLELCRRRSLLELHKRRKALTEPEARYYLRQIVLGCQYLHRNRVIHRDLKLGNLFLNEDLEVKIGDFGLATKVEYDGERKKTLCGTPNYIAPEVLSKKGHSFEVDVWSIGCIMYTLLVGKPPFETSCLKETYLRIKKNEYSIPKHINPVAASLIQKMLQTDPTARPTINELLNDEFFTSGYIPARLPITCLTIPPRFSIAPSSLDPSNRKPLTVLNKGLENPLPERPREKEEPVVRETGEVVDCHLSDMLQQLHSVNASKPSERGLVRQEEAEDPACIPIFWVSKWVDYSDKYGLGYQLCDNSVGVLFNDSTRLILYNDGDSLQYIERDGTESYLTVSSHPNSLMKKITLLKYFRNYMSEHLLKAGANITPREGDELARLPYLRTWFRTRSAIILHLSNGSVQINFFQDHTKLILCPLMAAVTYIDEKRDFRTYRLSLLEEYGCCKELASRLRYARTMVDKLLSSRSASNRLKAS
12-LOX inh – Primary qHTS assay for inhibitors of human arachidonate 12S-lipoxygenase (ALOX12): Round 2; purified 12hLO, xylenol orange hydroperoxide absorbance; Polyunsaturated fatty acid lipoxygenase ALOX12 (Homo sapiens), P18054; 580,000 compounds, 1.1% hits; Potency, µM (doses to about 108 µM), hits mostly inhibitors
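Purified human 12hLO (150 nM final) in 25 mM Hepes, 0.01% Triton X-100, pH 7.0 was preincubated 15 min at room temperature with compound. Then 40 uM arachidonic acid was added, 30 min. Hydroperoxide was read by Fe-XO absorbance ratio 573/405 nm.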
GCN5L2 inh – qHTS Assay for Inhibitors of GCN5L2; Histone acetyltransferase KAT2A (Homo sapiens), Q92830; GCN5L2 HAT assay, ThioGlo1 CoA-SH fluorescence; Potency, µM (top dose mostly 58.9 µM), usual class: inhibitors; 390,000 compounds, 0.21% hits; AID 504327, 2011
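GCN5L2 (20 nM) in 50mM HEPES pH 7.5, 0.1mM EDTA, 0.01% Tween-20 preincubated 15 min with compounds at room temperature. Reaction started with H3(1-25) 75uM, acetyl-CoA 70uM, ThioGlo1 50uM; CoA-thiol fluorescence (Ex340/Em540) read at 0 and 20 min.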
Hits are given with their value; - = inactive; ? = inconclusive; . = not tested or not shown; ! = repeats disagree; [ ] = remark or other dose. The call rests on the fitted dose curve; in most records, active means well fitted curve in the direction sought with a large enough effect; inconclusive means small, poorly fitted or top-dose-only effect, or another doubt; inactive means no such curve, though single readings can be large; an effect the other way counts as inactive or inconclusive.

SMILES	VDR inh	PLK1 PBD block	12-LOX inh	GCN5L2 inh
CCn1c(N)c(C(=O)NCCCOC)sc1=S	?	21µM	40µM	-
CNC(=S)N/N=C/C1=CCC2CC1C2(C)C (stereo unspecified)	-	-	?	-
CC(C)c1ccc(NC(=S)NC2CCSc3ccccc32)cc1 (stereo unspecified)	.	.	35µM	.
COc1cccc(/C=C(/CC(=O)O)c2nc3ccccc3o2)c1	.	.	-	.
COC(=O)C1C(=O)C(C(=O)/C=C/c2ccco2)C(=O)CC1(C)C (stereo unspecified)	44.7µM	.	?	.
O=C1CCCN1CCCNC(=S)Nc1ccccc1	-	-	28µM	-
Cc1cccc(NC(=O)CSc2nnc([C@H](C)NC(=O)OC(C)(C)C)o2)c1C	?	27µM	-	-
Cc1nn(-c2ncnc3nc[nH]c23)c2c1C(c1c(F)cccc1F)CC(=O)N2 (stereo unspecified)	.	.	-	.
CSc1ccc(C2CC(=O)N(c3cccc(C(F)(F)F)c3)C3=C2C(=O)OC3)cc1 (stereo unspecified)	.	.	-	.
COc1ccc2[nH]cc(CCNc3ccnc(-c4cccc(C#N)c4)n3)c2c1	-	.	-	-
CC1CN(CCCCSc2ccc(Cl)cc2)CC(C)O1 (stereo unspecified)	-	-	1.8µM	-
Clc1ccc(N/N=C/c2ccccc2)cc1Cl	.	.	2.2µM	.
Cc1ccc(SCCCCN2CCOCC2)cc1	-	-	-	-
CS(=O)(=O)N(CC(=O)N1CCN(c2ccccc2)CC1)C1CCCCC1	?	26.7µM	-	-
CCC1CC2(C)NC(=O)c3c(sc4c3CC(C)(C)OC4)N2C1=O (stereo unspecified)	?	11.9µM	?	-
CC1(C)Cc2c(c(N3CCOCC3)nc3sc(C(=O)Nc4ccc(Cl)cc4)c(N)c23)CO1	-	-	2.8µM!	-
Cc1cnc(C(=O)NCc2sccc2C)cn1	.	.	-	.
COc1ccc(C(=O)NCCn2cc(SCC(=O)NCC3CCCO3)c3ccccc32)cc1 (stereo unspecified)	-	-	-	-
CCCCN(C)C(=O)C(=O)c1c(C)[nH]c2ccccc12	.	.	-	.
O=C(NCc1ccc(Cl)cc1)c1cccc(NC2=NC3CS(=O)(=O)CC3S2)c1 (stereo unspecified)	-	-	-	28µM
CC(C)(C)C(=O)C(Cl)C(=O)Nc1ccccc1 (stereo unspecified)	20µM	11µM	-	-
O=C(NC(=S)Nc1ccc(S(=O)(=O)N2CCCCC2)cc1)c1ccccc1	-	-	13µM	-
COc1cc(OC)c(NS(=O)(=O)c2ccc3c(c2)NC(=O)CO3)cc1Cl	?	6.7µM	-	-
CC1(C)Cc2c(ccc3ccccc23)C(CCl)N1 (stereo unspecified)	.	.	5.6µM	.
CCNS(=O)(=O)c1ccc(NC(=O)c2ccccc2OCC)cc1	-	?	?	-
SMILES	VDR inh	PLK1 PBD block	12-LOX inh	GCN5L2 inh
O=C1CC2(C(=O)Nc3c(Cl)cccc32)c2sc(C(=O)O)c(-c3ccccc3)c2N1 (stereo unspecified)	.	.	-	.
Cc1cccc(N2C(S)=C(C#N)C(=O)NC23CCCCC3)c1	44.7µM	-	?	-
O=C(NNc1cc(Cl)cc(Cl)c1)c1sccc1Cl	-	.	.	.
COc1ccc(N(CC(=O)Nc2ccccc2C)S(=O)(=O)c2ccccc2[N+](=O)[O-])c(OC)c1	?	7.52µM	-	-
CN(CCCN1CCCCCC1)c1nc(-c2ccncc2)nc2c1cnn2C	.	.	-	.
Clc1ccccc1-c1nn2c(Cn3cnc4ccccc43)nnc2s1	-	24µM	?	-
CCc1cccc(C)c1NC(=O)CCCn1c(=O)c2cccn2c2cccnc21	?	23.8µM	-	-
COc1ccc2[nH]cc(C(C(=O)O)N3CCN(C(=O)OC(C)(C)C)CC3)c2c1 (stereo unspecified)	.	.	-	.
CC(=O)C1C(=O)CC(C)(O)C(C(C)=O)C1c1ccc(Cl)cc1 (stereo unspecified)	.	.	-	.
COc1ccc(NC(=O)CC(C)n2cccn2)cc1Cl (stereo unspecified)	.	.	-	.
O=C(CSc1ccc(F)cc1)OCc1nc2ccsc2c(=O)[nH]1	.	.	-	.
C=CCn1cc2c3c(cccc31)[C@H](CC(C)C)N[C@H](C(=O)NC1CCC1)C2	.	.	-	.
COc1ccc(OC)c2nc3c(C(=O)NCCN(C)C)cccc3nc12	-	-	-	.
O=C(Cn1nnc(-c2cc(C(F)(F)F)cc(C(F)(F)F)c2)n1)NNC(=S)Nc1ccc(Cl)cc1	-	?	17.8µM	-
O=C1CC(c2ccccc2O)Cc2nc(N3CCN(c4cccc(Cl)c4)CC3)ncc21 (stereo unspecified)	.	.	-	.
CC1CCCCC1NC(=O)CCS(=O)(=O)c1ccc2c(c1)NC(=O)CS2 (stereo unspecified)	?	?	-	-
O=C(O)CCN1C(=O)/C(=C/c2cn(-c3ccccc3)nc2-c2cccs2)SC1=S	?	30µM	?	-
CCOC(=O)c1c(-n2cnnn2)sc2c1CCCC2	-	-	-	-
Cc1c(C(=O)C(=O)Nc2ccc(C(N)=O)cc2)c2ccccc2n1C	.	.	-	.
C(=C\c1sc(Nc2ccccc2)n[n+]1-c1ccccc1)/c1ccccc1	?	?	50µM	.
C=C(C)CC1N(c2cccc(OC)c2)C(=O)C2C(C(=O)O)C3C=CC21O3 (stereo unspecified)	-	26.7µM	-	-
Cc1cc(C)c(NC(=O)CSc2nnc(C)n2C)c(Cl)c1	.	.	-	.
COc1cccc2cc(C(=O)N3CCN(C45CC6CC(CC(C6)C4)C5)CC3)c(=O)oc12	-	27µM	-	-
CC1CCN(C(c2ccc(N(C)C)cc2)c2nnnn2C(C)(C)C)CC1 (stereo unspecified)	50µM	-	-	-
Cc1cccc(C2(c3cccc(C)c3)CC2C(=O)NCC2CCCO2)c1 (stereo unspecified)	?	27µM	-	-
SMILES	VDR inh	PLK1 PBD block	12-LOX inh	GCN5L2 inh
COCCOC1CN(C2CCN(Cc3ccc(C)o3)CC2)C12CCCCC2 (stereo unspecified)	.	.	-	.
NC(=O)CC(NC(=O)c1ccccc1)c1ccc(N2CCN(c3ccc(F)cc3)CC2)c([N+](=O)[O-])c1 (stereo unspecified)	-	-	?	-
CCCCCC/C(C)=C1/SC(=S)NC1=O	?	23.8µM	?	-
Cc1ccccc1NC(=O)C(=Cc1ccc(C(=O)O)cc1)C(=O)Nc1ccccc1C	-	-	-	-
CC(=O)NCC1(COc2cnccn2)C[C@@H](O)[C@@H](O)C1 (stereo partly specified)	.	.	-	.
CCCOc1ccc(CNC(=O)C2=C(c3ccccc3)c3cc(Cl)ccc3S(=O)(=O)N2C)cc1	.	.	-	.
O=C(NCCCNC(=O)C1CCCC1)C1CCCC1	.	.	-	.
c1ccc2c(c1)ncn2Cc1nnc2sc(-c3ccc4c(c3)OCO4)nn12	-	19µM	-	-
COc1ccc2c(c1OC)C(=O)OC2Nc1nc(-c2ccc(C)cc2)cs1 (stereo unspecified)	.	.	-	.
O=C(Nc1nc(-c2cccnc2)cs1)C1CC(=O)N(c2ccccc2Cl)C1 (stereo unspecified)	.	.	-	.
c1ccc2oc(-c3csc(NCC4CCCO4)n3)cc2c1 (stereo unspecified)	79µM	-	?	-
CCCc1cc(=O)oc2cc(OCC(N)=O)ccc12	.	.	-	.
COc1cccc(N2C(=O)NC(=NC3CCCCC3)C23CCN(CCC(C)C)C3)c1 (stereo unspecified)	.	.	-[6.33 µM]	.

High-throughput results as filed in PubChem BioAssay.
